This is an account of results in PubChem BioAssay AID2315 (National Center for Advancing Translational Sciences (NCATS), 2010).

Several values for one entry are separate records, joined by “and”; a condition that tells them apart may be missing. Equal entries are not always repeated. About 27,000 (9.3%) of roughly 290,000 compounds were called active. The full list was thinned out, with actives kept by preference. A number with no mark means an inactive call. Rule as the data show it: active = inhibition mostly above about 28% (no sharp cut-off); inactive = mostly below about 43%.

The nature of this experiment: A qHTS for Small Molecule Inhibitors of Shiga Toxin. Also: 0% is about no effect. Particulars: Vero cells, Shiga toxin protein synthesis inhibition reporter; at 38.7 µM, active compounds read high. On the technique in general: In qHTS, concentration-response curves come from the screen itself.
As usually defined, the inhibition is the drop in the measured response relative to a control, in per cent. Take `COc1ccccc1NC(=O)Nc1nnc(Cc2ccc(F)cc2)s1`: the inhibition was 22.5%.

In the case of `CC1CCc2c(sc(NC(=O)c3ccc(Cn4cc(Br)cn4)o3)c2C(N)=O)C1` (stereo unspecified), the inhibition is 14.4%.

For the compound `COCCN1C(=O)N(c2ccc(Cl)cc2)C(=O)C1CC(=O)Nc1cc(OC)cc(OC)c1` (stereo unspecified), the inhibition is 0.637%.

In the case of `OCCNc1nc(Nc2ccc(Cl)c(Cl)c2)nc2ccccc12`, the inhibition is 29.5%.

In the case of `Cc1ccc(C(=O)Cn2cccn2)cc1`, the inhibition is 5.48%.

For `CCOC(=O)CSc1nc(N2CCOCC2)c2c(c1C#N)CC(C(C)C)OC2` (stereo unspecified), the inhibition is -7.43%.

For `O=C(CSc1nc2ccccc2c(=O)[nH]1)Nc1nc(-c2ccc(Br)cc2)cs1`, the inhibition is -26.5%.

In the case of `Cc1cc2cc3c(N)[nH]nc3nc2cc1C`, the inhibition was 40.9% (active).

Regarding `O=C(Nc1ccc(S(=O)(=O)N2CCCCC2)cc1)C1CC(=O)N(c2ccc(F)cc2)C1` (stereo unspecified), the inhibition was 29.9%.

For the compound `Cn1c(=NC(=O)c2ccco2)sc2cccc(F)c21`, the inhibition was 102% (active).

Consider `C/C(=N/NC(=O)c1ccn(C)n1)c1ccncc1`, for which the inhibition was 81.2% (active).

Regarding `COc1ccc(CN2CC(C(=O)NC3CCCCC3)CC2=O)cc1` (stereo unspecified), the inhibition is -6.86%.

As to `CCC(=O)N(CCc1ccccc1)Cc1cc2cc(C)ccc2[nH]c1=O`, the inhibition was -0.364%.

For the compound `CC(C)=C1SC(N2CCN(c3cccc(C)c3)CC2)=NC1=O`, the inhibition was -21.2%.

In the case of `COc1ccccc1N(CC(=O)N/N=C(\C)c1ccccc1O)S(=O)(=O)c1ccc(C)cc1`, the inhibition was -3.24%.

`COc1ccc(S(=O)(=O)N2CCOCC2)cc1C(=O)NC1CCCCC1`: the inhibition was -17%.

As for `O=C(COC(=O)c1cc2c(s1)CCCC2)NCc1ccccc1Cl`, the inhibition is 7.81%.

With `Cc1ccc(C(C)C)cc1OCC(=O)Nc1ccccc1N1CCCC1`, the inhibition was 38.7%.

Regarding `CC(=O)N1CCN(CC(=O)Nc2ccc(C)c(F)c2)CC1`, the inhibition is -1.77%.

With `COC(=O)c1ccc(CN2C(=O)NC(c3ccccc3)(c3ccccc3)C2=O)o1`, the inhibition is 21.7%.

As to `Cc1ccc(NC(=O)COc2ccc(/C=C3/NC(=O)NC3=O)cc2)cc1`, the inhibition is 8.39%.

For the compound `CCCc1nc2ccccc2c(=O)n1/N=C/c1ccc(O)c(O)c1`, the inhibition was -7.79%.

For the compound `CCN(CC)S(=O)(=O)c1ccc(NC(=O)CN(c2cccc(F)c2)S(C)(=O)=O)cc1`, the inhibition was -12.2%.

On to `CCn1cc(CN2CCN(CC(C)(C)C)C(CCO)C2)c2ccccc21` (stereo unspecified), for which the inhibition is 8.71%.

Turning to `CSc1ncccc1C(=O)OCc1ccc(Br)cc1`, the inhibition was 42% (active).

Consider `CC(C)Cc1cc(C(=O)Nc2cc(Br)ccc2O)no1`, for which the inhibition was 85.5% (active).

With `COC(=O)c1c(C)[nH]c(C)c1-c1ccc([N+](=O)[O-])cc1`, the inhibition was 21.5%.

As for `CCN1C(=S)N[C@@H](CCc2ccccc2)[C@H](C(=O)OC)[C@H]1C`, the inhibition is -2.85% and 15.7%.

Take `Clc1cccc(N=C2NN=C(c3ccc4c(c3)OCCO4)CS2)c1`: the inhibition is 95.2% (active).

On to `C/C(=N\NS(=O)(=O)c1ccc(Cl)cc1)c1ccc(NC(=O)c2ccco2)cc1`, for which the inhibition was 34% (active).

`Cc1ccc(NC(=O)c2cc3ccccc3o2)cc1`: the inhibition is 118% (active).

Regarding `Cc1noc(C)c1C(=O)NCCc1ccc(S(N)(=O)=O)cc1`, the inhibition was 10.5%.

`COc1ccc(CNC(=O)CN(Cc2ccccc2Cl)C(=O)c2csnn2)cc1`: the inhibition was -3.03%.

For the compound `Cc1ccc(-n2ncc(C(=O)NC3CC3)c2C2CCN(C(=O)OC(C)(C)C)CC2)c(C)c1`, the inhibition was 16.2%.

Regarding `CCc1ccc(-c2nnn(Cc3nn[nH]n3)n2)cc1`, the inhibition was -3.04%.

Regarding `COc1ccc(NC(=O)CC(NC(C)c2ccccc2)C(=O)O)cc1` (stereo unspecified), the inhibition was -9.37%.

As for `Cc1ccc(NS(=O)(=O)c2ccc3c(c2)NC(=O)CO3)cc1`, the inhibition is -11.9%.

Turning to `CC(C)CCn1cnc2c1c(=O)n(CC(=O)NC(N)=O)c(=O)n2Cc1ccccc1`, the inhibition was 6.66%.

For the compound `CN(C(=O)CSc1nc(C2CC2)nc2ccccc12)c1nc(-c2ccccc2)cs1`, the inhibition was 14.4%.

As for `CN(C)c1ccc(-n2cccc2/C=N/n2cnnc2)cc1`, the inhibition is 61% (active).

For the compound `COCCNC(=S)c1ccc(OC)cc1`, the inhibition was 13%.

In the case of `O=C(c1ccc(S(=O)(=O)c2ccccc2)cc1)N1CCCCCC1`, the inhibition was 1.55%.

For the compound `CC(CC(=O)N1CCN(c2ccccc2)CC1)S(=O)(=O)c1ccc2c(c1)NC(=O)CS2` (stereo unspecified), the inhibition is 1.51%.

Regarding `CNC(=O)c1cc2c(ccc3ccccc32)oc1=N`, the inhibition is 30.1%.

In the case of `Cc1ccc2cc3cc(C(=O)N4CCCCCC4)oc3nc2c1`, the inhibition is 88.9% (active).

As for `O=C(CC(c1ccccc1)c1ccccc1)NCC(O)c1ccc([N+](=O)[O-])cc1` (stereo unspecified), the inhibition is -4.27%.

As for `O=C(Nc1ccc(CN2CCOCC2)cc1)c1cc(Cl)ccc1Cl`, the inhibition is -2.33%.

With `Cc1onc(-c2ccccc2)c1C(=O)N1CCN(S(=O)(=O)c2ccccc2C(F)(F)F)CC1`, the inhibition was 61.7%.

With `O=[N+]([O-])c1ccc(NC(=S)N2CCN(c3ccccn3)CC2)cc1`, the inhibition was -11.7%.

On to `CS(=O)(=O)c1ccc2nc(NC(=O)C3CCCCC3)sc2c1`, for which the inhibition is 22.9%.

Turning to `O=C(NCc1cccnc1)c1cccc(-c2cc3ccccc3oc2=O)c1`, the inhibition was 13.7%.

On to `Cc1cc(N2CCCC2)n2nc(C)c(-c3ccccc3)c2n1`, for which the inhibition was 24.9%.

For `Cc1cnc(NC(=O)C2CCCC2)s1`, the inhibition was 28.6%.

In the case of `CC(=O)c1c(C)n(-c2ccc(C)cc2)c2ccc(O)cc12`, the inhibition was -16.2%.

For the compound `O=C(O)C1CC=CCC1C(=O)Nc1ccccc1C(=O)N1CCN(c2ccccc2)CC1` (stereo unspecified), the inhibition was -42.2%.

As to `CC(C)NC(=S)NN=C1CCCCCCCCCCC1`, the inhibition was 4.86%.

As to `COc1ccc(C(=O)NC2CCN(C(=S)NCCc3ccccc3)CC2)cc1`, the inhibition is 2.57%.

With `Cn1nc(-c2ccccc2)c(-c2nc(-c3ccc(Cl)cc3)no2)c1Cl`, the inhibition was -16%.

Regarding `CCCN1CCC(=O)N(C(CSc2ccc(C)cc2)Cc2ccccc2)CC1` (stereo unspecified), the inhibition was -8.43%.

For the compound `CC(Sc1nc2cc(Cl)ccc2s1)C(=O)Nc1ccc2c(c1)OCO2` (stereo unspecified), the inhibition was 0% (active).

On to `O=S(=O)(/C=C/c1ccccc1)N1CCNCC1`, for which the inhibition is -7.81%.
